# Test results taken from the antibiotic and cytotoxicity screens of Wong et al. (2023).
# Screen size: about 39,000 compounds; about 3,300 (8.5%) were called active. The list comes from a sample in which actives are over-represented; it also holds similar structures and randomly drawn compounds.
# System: HepG2
# Experiment: cytotoxicity call (relative viability < 0.9)
# Conditions: 10 µM
row,Compound,cytotoxicity call
1,C[C@@H]1CCCCO[C@@H](CN(C)CC2CC2)[C@H](C)CN([C@H](C)CO)C(=O)c2cc(NC(=O)Nc3ccc(C(F)(F)F)cc3)ccc2O1,inactive
2,C[C@@H]1CCCCO[C@@H](CN(C)Cc2ccncc2)[C@@H](C)CN([C@@H](C)CO)C(=O)c2cc(NC(=O)CCC(F)(F)F)ccc2O1,inactive
3,C[C@H](CO)N1C[C@H](C)[C@@H](CN(C)Cc2ccc(-c3ccccc3)cc2)Oc2ccc(NC(=O)Nc3ccc(F)cc3)cc2CC1=O,active
4,COc1ccc(CN(C)C[C@H]2Oc3c(NC(=O)c4ccc(-c5nccs5)cc4)cccc3C(=O)N([C@H](C)CO)C[C@@H]2C)cc1,inactive
5,C[C@@H]1CN([C@@H](C)CO)C(=O)c2cccc(NC(=O)C3CCCCC3)c2O[C@@H]1CN(C)C(=O)Nc1cccc2ccccc12,inactive
6,C[C@@H]1COCCS(=O)(=O)N1C,inactive
7,C[C@@H]1CCCCO[C@@H](CN(C)C(=O)c2ccccc2)[C@@H](C)CN([C@@H](C)CO)C(=O)c2cc(NC(=O)c3ccccc3)ccc2O1,inactive
8,COc1ccc(CN(C)C[C@@H]2OCCCC[C@@H](C)Oc3ccc(NS(=O)(=O)c4ccc(OC)cc4)cc3C(=O)N([C@H](C)CO)C[C@H]2C)cc1,inactive
9,C[C@H]1CCCCO[C@H](CN(C)C(=O)Nc2ccc(F)cc2)[C@@H](C)CN([C@@H](C)CO)C(=O)c2cc(NS(=O)(=O)c3ccc(Cl)cc3)ccc2O1,active
10,C[C@@H]1CN([C@@H](C)CO)C(=O)Cc2cc(NC(=O)C3CCCCC3)ccc2O[C@@H]1CN(C)Cc1ccc(-c2ccccc2)cc1,active
11,Cc1ccc(S(=O)(=O)N(C)C[C@H]2Oc3ccc(NS(=O)(=O)c4c(C)noc4C)cc3C(=O)N([C@H](C)CO)C[C@@H]2C)cc1,inactive
12,CC(C)(CO)Nc1ncnc(N)c1[N+](=O)[O-],inactive
13,CC(C)NC(=O)N(C)C[C@H]1Oc2ccc(NC(=O)CCN3CCOCC3)cc2C(=O)N([C@H](C)CO)C[C@H]1C,inactive
14,C[C@@H]1CCCCO[C@@H](CN(C)Cc2ccc(C(F)(F)F)cc2)[C@H](C)CN([C@@H](C)CO)C(=O)c2cc(NC(=O)Nc3ccccc3)ccc2O1,inactive
15,C[C@@H]1CN([C@@H](C)CO)C(=O)Cc2cc(NC(=O)Nc3cccc4ccccc34)ccc2O[C@H]1CN(C)S(=O)(=O)c1ccc(Cl)cc1,inactive
16,Cc1ccc(S(=O)(=O)N(C)C[C@H]2Oc3ccc(NC(=O)C4CC4)cc3C(=O)N([C@@H](C)CO)C[C@H]2C)cc1,inactive
17,CCN1CCN(C2=C(NS(=O)(=O)c3ccc(Br)cc3)C(=O)c3ccccc3C2=O)CC1,active
18,O=C(O)CCCN1C(=O)c2cccc3cccc(c23)C1=O,inactive
19,COc1ccc(CN(C)C[C@@H]2OCCCC[C@@H](C)Oc3ccc(NS(=O)(=O)c4ccc(Cl)cc4)cc3C(=O)N([C@H](C)CO)C[C@@H]2C)cc1,inactive
20,Cc1noc(C)c1NC(=O)N(C)C[C@@H]1Oc2ncc(C#CCN(C)C)cc2C(=O)N([C@@H](C)CO)C[C@H]1C,inactive
21,C[C@@H]1CCCCO[C@@H](CN(C)C(=O)C2CCCCC2)[C@H](C)CN([C@H](C)CO)C(=O)c2cc(NC(=O)Nc3cccc4ccccc34)ccc2O1,inactive
22,C[C@@H]1CN([C@H](C)CO)C(=O)Cc2cc(NC(=O)Nc3ccc(C(F)(F)F)cc3)ccc2O[C@@H]1CN(C)C(=O)Nc1ccc2c(c1)OCO2,active

row,Compound,cytotoxicity call
1,COc1ccc(S(=O)(=O)N(C)C[C@H]2OCCCC[C@H](C)Oc3ccc(NS(=O)(=O)c4cn(C)cn4)cc3C(=O)N([C@@H](C)CO)C[C@H]2C)cc1,inactive
2,C=CC(C1=CC(=O)C(OC)=CC1=O)c1ccc(O)cc1 (stereo not given),active
3,NC(=O)c1ccc2nc(-c3ccc(C4(N)CCC4)cc3)c(-c3ccccc3)n2n1,inactive
4,C[C@H](CO)N1C[C@H](C)[C@H](CN(C)C(=O)NC2CCCCC2)Oc2c(NC(=O)C3CC3)cccc2C1=O,inactive
5,Cc1cc(F)ccc1S(=O)(=O)N1[C@@H]2CC[C@@H](C2)[C@H]1c1nc2cccc(OCc3ccc(F)cc3)c2[nH]1,inactive
6,CN(C)CC#Cc1ccc([C@@H]2[C@@H](CO)N3CCCCN(C(=O)CN(C)C)C[C@@H]23)cc1,inactive
7,COc1ccc(S(=O)(=O)Nc2cccc3c2O[C@@H](CN(C)Cc2ccncc2)[C@@H](C)CN([C@H](C)CO)C3=O)cc1,inactive
8,COc1ccc2c3c([nH]c2c1)[C@H](CO)N(C[C@]13CCN(CC1)CC1CCCCC1)C(=O)Nc1c(noc1C)C,inactive
9,CCOC(=O)[C@H](C(C)=O)[C@H]1CCS(=O)(=O)C1,inactive
10,C[N+](C)(C)CCCCCCNC(=O)[C@@H]1C[C@@H]2C(=O)N[C@@H](CCCC[N+](C)(C)C)C(=O)N2[C@@H]1c1ccc(O)cc1,inactive
11,C[C@H](CO)N1C[C@H](C)[C@H](CN(C)Cc2ccc(Cl)c(Cl)c2)OCCCC[C@H](C)Oc2ccc(NS(=O)(=O)c3ccc(F)cc3)cc2C1=O,inactive
12,CC(=O)OCCc1nc(C(=O)NCc2ccc3c(c2)OCO3)cc2c1[C@@H](CCO)N([S@](=O)C(C)(C)C)C2,inactive
13,COc1ccc(NC(=O)Nc2ccc3c(c2)CC(=O)N([C@@H](C)CO)C[C@@H](C)[C@H](CN(C)Cc2ccc(C(F)(F)F)cc2)O3)cc1,active
14,COc1cccc(S(=O)(=O)Nc2ccc3c(c2)[C@H]2C[C@@H](CC(=O)NCc4ccccc4F)O[C@H](CO)[C@H]2O3)c1,inactive
15,CCC(CC)C(=O)N1c2ccccc2Sc2ccccc21,inactive
16,C[C@@H]1CCCCO[C@@H](CN(C)Cc2ccc(C(=O)O)cc2)[C@@H](C)CN([C@H](C)CO)C(=O)c2cc(NC(=O)C3CCCCC3)ccc2O1,inactive
17,OC[C@@H]1CCCN1,inactive
18,COc1ccc(NC(=O)N(C)C[C@H]2Oc3ccc(NC(=O)Nc4ccc(C(F)(F)F)cc4)cc3C(=O)N([C@H](C)CO)C[C@@H]2C)cc1,inactive
19,COc1ccc(NC(=O)Nc2ccc3c(c2)CC(=O)N([C@@H](C)CO)C[C@@H](C)[C@H](CN(C)S(=O)(=O)c2cn(C)cn2)O3)cc1,inactive
20,O=C(/C=c1/nc2c([nH]c1=O)=NON2)c1ccccc1,inactive
21,CCCNC(=O)N1C[C@]2(CN(C2)S(=O)(=O)c2cccc(c2)OC)c2c(n(c3cc(ccc23)OC)C)[C@@H]1CO,inactive
22,C[C@@H]1CN([C@H](C)CO)C(=O)Cc2cc(NS(=O)(=O)c3cccs3)ccc2O[C@H]1CN(C)CC1CC1,inactive

row,Compound,cytotoxicity call
1,CS(=O)(=O)N1CCOC[C@]2(CN(C(=O)c3ccc[nH]3)CCO2)C1,inactive
2,O=C(C=Cc1ccc(O)cc1)c1ccccc1O,inactive
3,C[C@@H]1CN([C@@H](C)CO)C(=O)c2cc(NC(=O)Nc3ccccc3)ccc2O[C@@H](C)CCCCO[C@H]1CN(C)Cc1ccncc1,inactive
4,COc1ccc(NC(=O)N(C)C[C@H]2OCCCC[C@@H](C)Oc3ccc(NC(=O)c4ccccc4)cc3C(=O)N([C@@H](C)CO)C[C@@H]2C)cc1,inactive
5,COc1ccc([C@@H](N)c2ccncc2)cc1,inactive
6,C[C@@H]1CN([C@H](C)CO)C(=O)Cc2cc(NC(=O)CCCCCC(=O)Nc3ccccc3N)ccc2O[C@@H]1CN(C)Cc1ccc(-c2ccccc2)cc1,active
7,COc1ccc(NC(=O)N(C)C[C@@H]2OCCCC[C@@H](C)Oc3ccc(NC(=O)C4CCCCC4)cc3C(=O)N([C@@H](C)CO)C[C@@H]2C)cc1,inactive
8,C[C@@H]1CCCCO[C@@H](CN(C)C(=O)Nc2ccc(C(F)(F)F)cc2)[C@H](C)CN([C@H](C)CO)C(=O)c2cc(NS(=O)(=O)c3ccc(Cl)cc3)ccc2O1,inactive
9,C[C@@H]1CN([C@@H](C)CO)C(=O)c2cc(NC(=O)Nc3ccccc3)ccc2O[C@@H]1CN(C)Cc1ccc(-c2ccccc2)cc1,active
10,O=C1C=C(O)C(=O)c2ccccc21,inactive
11,COc1ccc(NC(=O)N(C)C[C@@H]2OCCCC[C@@H](C)Oc3ccc(NC(=O)c4ccccc4)cc3C(=O)N([C@H](C)CO)C[C@H]2C)cc1,active
12,NCC(=O)NCC(=O)O,inactive
13,CO[C@H](CN(C)S(=O)(=O)c1ccc(Cl)cc1)[C@@H](C)CN([C@@H](C)CO)S(=O)(=O)c1cccc(Cl)c1,inactive
14,C[C@@H]1CCCCO[C@@H](CN(C)S(=O)(=O)c2cccs2)[C@H](C)CN([C@@H](C)CO)C(=O)c2cc(NC(=O)c3ccccc3)ccc2O1,inactive
15,CC(=O)O[C@@H]1[C@@H](O[C@@H]2O[C@H](CO)[C@@H](O)[C@H](O)[C@H]2O)[C@@H](O)[C@H](OC[C@H]2O[C@@H](Oc3c(-c4ccc(O)c(O)c4)oc4cc(O)cc(O)c4c3=O)[C@H](O)[C@@H](O)[C@H]2O)O[C@H]1C,active
16,C[C@@H]1CN([C@@H](C)CO)C(=O)Cc2cc(NC(=O)Nc3ccc4c(c3)OCO4)ccc2O[C@H]1CN(C)Cc1ccc(Cl)c(Cl)c1,active
17,COc1ccc(NC(=O)Nc2ccc3c(c2)[C@@H]2C[C@@H](CC(=O)N4CCN(C)CC4)O[C@@H](CO)[C@@H]2O3)cc1,inactive
18,C[C@@H]1CCCCO[C@H](CN(C)C(=O)Nc2ccc(C(F)(F)F)cc2)[C@H](C)CN([C@H](C)CO)C(=O)c2cc(NC(=O)Nc3ccc(F)cc3)ccc2O1,inactive
19,O=C(O)c1ccccn1,inactive
20,CCc1nc2ccc(C(=O)NCCCN3CCCC3=O)cn2c1N(CC)C(=O)NCCc1ccccc1,inactive
21,COc1ccc(S(=O)(=O)N(C)C[C@@H]2Oc3ccc(NS(=O)(=O)c4ccc(F)cc4)cc3C(=O)N([C@@H](C)CO)C[C@H]2C)cc1,inactive
